Molecules are shown by their SMILES. Active and inactive are the calls of the source.

Assay [1] deals with PRMT1 (protein arginine N-methyltransferase 1). Description: small molecules binding arginine methyltransferase PRMT1 – biochemical, small-molecule microarray, 635 nm fluorescence, primary screen (AID 1088).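 Further: binding of Prmt1 protein to compounds spotted on small-molecule microarray slides.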 Particulars: higher = more signal.
The nature of assay [2]: growth effects on S. cerevisiae YJM789 – YJM789 clinical isolate, OD600, 24 h, basal, primary screen (AID 1089).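 Further: growth of clinical yeast isolate S. cerevisiae YJM 789 seeded 1000 cells per well; test concentration not given here.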 Particulars: higher = more signal, called active from +8 up or from −8 down.
A short description of assay [3]: S. pombe growth modifiers, basal conditions – strain 972, OD600, 24 h, no modulator, primary screen (AID 1090).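 Further: basal condition with compound alone and no growth modifier present; test concentration not given here.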 Particulars: S. pombe 972 growth, higher = more signal, called active from +8 up or from −8 down.
Assay [4] is described as follows: budding yeast growth modifiers under rapamycin – strain BY4716, OD600, 96 h, primary screen (AID 1091). Further: test concentration not given here. To be noted: S. cerevisiae BY4716 + rapamycin, higher = more signal, called active from +8 up or from −8 down.
Assay [5] addresses Torsin-1A-interacting protein 2 (Homo sapiens) (UniProt Q8NFQ8). In words: small molecules binding lysate-expressed LULL1 – cell lysate, human LULL1 lysate, 635/667 nm fluorescence, primary screen (AID 1092).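 Further: probe is lysate of COS7 cells overexpressing human LULL1; score merges per-feature 667 nm fluorescence with signal-to-noise.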 Particulars: small-molecule microarray, hLULL1 lysate binding, 635 nm fluorescence; higher = more signal.
Assay [6] in a line: optical density change of DRC41 E. coli – strain DRC41, OD650, 24 h, E. coli filamentation project, primary screen (AID 1093).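 Further: MC1000 strain lacking acrAB efflux and sulA so SOS filamentation is blocked; test concentration not given here.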 Particulars: E. coli DRC41 growth, higher = more signal, called active from +8 up or from −8 down.
Assay [7] is described as follows: probe aLefty2 binding to arrayed compounds – biochemical, biotinylated probe, 635/667 nm fluorescence, primary screen (AID 1094).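 Further: score merges spot fluorescence near 667 nm with spot signal-to-noise ratio.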 To be noted: small-molecule microarray, higher = more signal.
For assay [8], the system named is Noggin (protein binding on small-molecule microarray). In words: small molecules binding Noggin protein – biochemical, 635/667 nm fluorescence, primary screen (AID 1095).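 Further: score merges 667 nm feature fluorescence with signal to noise over triplicate slides.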 Particulars: 635 nm fluorescence, higher = more signal.
Assay [9] addresses Neurogenic locus notch homolog protein 3 (Homo sapiens) (UniProt Q9UM47). In words: small molecules binding NOTCH3 protein – biochemical, 635/667 nm fluorescence, primary screen (AID 1096). To be noted: small-molecule microarray, 635 nm fluorescence, higher = more signal.
A short description of assay [10]: probe aEGFR binding to arrayed compounds – biochemical, biotinylated probe, 635/667 nm fluorescence, primary screen (AID 1097).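 Further: probe is a biotinylated anti-EGFR antibody binding compounds printed on slides; score combines fluorescence near 667 nm and signal to noise of each spot.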 To be noted: small-molecule microarray, higher = more signal.
Assay [11] relates to Plasmodium falciparum Sir2 (PF13_0152, Sir2A). Description: Plasmodium falciparum Sir2A binding compounds – biochemical, small-molecule microarray, 635 nm fluorescence, primary screen (AID 1098).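 Further: score merges spot fluorescence intensity with its signal-to-noise ratio.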 Particulars: fluorescence 635 nm, higher = more signal.
Assay [12] is described as follows: probe aDKK1 binding to arrayed compounds – biochemical, biotinylated probe, 635/667 nm fluorescence, primary screen (AID 1099).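 Further: score merges 667nm spot fluorescence with signal to noise across triplicate slides; reference of the scale not given here.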 Particulars: small-molecule microarray, higher = more signal.
A short description of assay [13]: probe aCHRDL2 binding to arrayed compounds – biochemical, biotinylated probe, 635/667 nm fluorescence, primary screen (AID 1100). To be noted: small-molecule microarray, higher = more signal.
Assay [14] is described as follows: change in splice reporter luminescence, either direction, cell-based, HEK293, spliceosome inhibition project, primary screen (AID 1101).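 Further: HEK293 cells carrying a splicing-competent luciferase reporter gene; test concentration not given here.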 Particulars: HEK293 splicing luciferase reporter, 24 h, higher = more signal, called active from +8 up or from −8 down.
Assay [15] deals with Fibroblast growth factor 10 (Homo sapiens) (UniProt O15520). In words: compounds binding fibroblast growth factor 10 – biochemical, small-molecule microarray, 635 nm fluorescence, primary screen (AID 1102). To be noted: FGF10 binding, fluorescence 635 nm, higher = more signal.
Assay [16] deals with glycogen synthase kinase-3 (GSK3A per assay name; protocol says GSK3B). Description: compounds binding glycogen synthase kinase-3 – biochemical, small-molecule microarray, 635 nm fluorescence, GSK3A, primary screen (AID 1103). Further: the record names both GSK3A and GSK3B. To be noted: fluorescence 635 nm, higher = more signal.
Assay [17] addresses Epidermal growth factor receptor (Homo sapiens) (UniProt P00533). Description: compounds binding epidermal growth factor receptor – biochemical, small-molecule microarray, 635 nm fluorescence, primary screen (AID 1104).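 Further: score merges 667 nm emission intensity with spot signal to noise over triplicate slides.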 Particulars: EGFR binding, higher = more signal.
Assay [18] addresses Follistatin-related protein 3 (Homo sapiens) (UniProt O95633). In words: compounds binding follistatin-related protein 3 – biochemical, small-molecule microarray, 635 nm fluorescence, primary screen (AID 1105).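 Further: score merges emission near 667 nm and signal to noise per printed spot across three slides.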 To be noted: FSTL3 binding, higher = more signal.
Assay [19] concerns the target Dickkopf-related protein 1 (Homo sapiens) (UniProt O94907). Description: small molecules binding DKK1 protein – biochemical, small-molecule microarray, 635 nm fluorescence scan, primary screen (AID 1106).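 Further: score merges emission near 667 nm with signal to noise over three replicate slides.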 To be noted: higher = more signal.
Assay [20] relates to Inhibin beta A chain (activin A). Description: small molecules binding activin A – biochemical, small-molecule microarray, 635 nm fluorescence scan, primary screen (AID 1107).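 Further: mouse activin A protein probed at 4.33 µg/mL on printed slides; score merges bound-protein fluorescence near 667 nm with spot signal-to-noise.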 Particulars: INHBA, higher = more signal.

Sequence of Torsin-1A-interacting protein 2 (Homo sapiens) (Q8NFQ8 whole entry, looked up): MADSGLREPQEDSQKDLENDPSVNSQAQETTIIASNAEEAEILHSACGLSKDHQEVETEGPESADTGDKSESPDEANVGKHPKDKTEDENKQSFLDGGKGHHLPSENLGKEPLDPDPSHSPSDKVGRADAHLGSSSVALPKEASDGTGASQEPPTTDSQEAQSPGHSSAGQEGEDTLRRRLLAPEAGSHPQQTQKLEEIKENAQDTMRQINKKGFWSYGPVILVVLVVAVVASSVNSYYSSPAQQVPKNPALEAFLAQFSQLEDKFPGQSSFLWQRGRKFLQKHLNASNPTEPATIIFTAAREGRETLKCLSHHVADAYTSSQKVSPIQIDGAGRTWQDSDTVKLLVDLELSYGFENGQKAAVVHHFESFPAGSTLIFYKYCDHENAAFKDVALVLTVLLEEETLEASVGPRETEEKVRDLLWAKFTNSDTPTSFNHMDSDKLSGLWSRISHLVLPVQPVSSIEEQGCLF
Sequence of Epidermal growth factor receptor (Homo sapiens) (P00533 whole entry, looked up): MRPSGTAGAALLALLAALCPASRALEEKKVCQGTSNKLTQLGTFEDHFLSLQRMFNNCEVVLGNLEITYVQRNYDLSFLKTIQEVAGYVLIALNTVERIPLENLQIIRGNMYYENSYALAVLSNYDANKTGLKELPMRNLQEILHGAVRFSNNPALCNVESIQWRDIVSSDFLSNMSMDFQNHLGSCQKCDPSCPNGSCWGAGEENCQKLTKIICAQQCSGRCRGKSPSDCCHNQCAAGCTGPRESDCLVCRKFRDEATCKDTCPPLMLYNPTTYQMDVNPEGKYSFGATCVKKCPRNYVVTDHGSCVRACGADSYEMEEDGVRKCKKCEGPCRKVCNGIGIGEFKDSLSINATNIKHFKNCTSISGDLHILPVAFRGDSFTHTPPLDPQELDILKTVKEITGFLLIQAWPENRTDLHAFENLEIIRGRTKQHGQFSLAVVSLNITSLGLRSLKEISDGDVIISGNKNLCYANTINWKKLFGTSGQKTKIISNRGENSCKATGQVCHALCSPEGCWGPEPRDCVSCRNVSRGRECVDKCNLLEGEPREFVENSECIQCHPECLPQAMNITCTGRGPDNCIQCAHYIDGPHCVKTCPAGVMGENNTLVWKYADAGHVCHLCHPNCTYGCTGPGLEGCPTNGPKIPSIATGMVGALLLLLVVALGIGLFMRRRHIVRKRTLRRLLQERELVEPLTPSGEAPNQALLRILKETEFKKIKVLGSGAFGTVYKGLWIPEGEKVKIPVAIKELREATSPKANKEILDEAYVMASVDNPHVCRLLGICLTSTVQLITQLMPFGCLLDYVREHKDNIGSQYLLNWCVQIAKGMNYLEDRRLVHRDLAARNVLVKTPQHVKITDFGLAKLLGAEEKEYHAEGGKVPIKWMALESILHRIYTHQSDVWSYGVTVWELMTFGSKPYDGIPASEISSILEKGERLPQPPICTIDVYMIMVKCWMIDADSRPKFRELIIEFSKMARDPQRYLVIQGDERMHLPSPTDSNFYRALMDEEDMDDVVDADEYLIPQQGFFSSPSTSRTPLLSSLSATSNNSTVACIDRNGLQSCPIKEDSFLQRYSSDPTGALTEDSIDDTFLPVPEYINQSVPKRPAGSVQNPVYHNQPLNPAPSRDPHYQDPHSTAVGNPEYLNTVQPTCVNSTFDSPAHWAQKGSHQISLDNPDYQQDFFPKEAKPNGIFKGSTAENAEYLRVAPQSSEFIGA
Sequence of Follistatin-related protein 3 (Homo sapiens) (O95633 whole entry, looked up): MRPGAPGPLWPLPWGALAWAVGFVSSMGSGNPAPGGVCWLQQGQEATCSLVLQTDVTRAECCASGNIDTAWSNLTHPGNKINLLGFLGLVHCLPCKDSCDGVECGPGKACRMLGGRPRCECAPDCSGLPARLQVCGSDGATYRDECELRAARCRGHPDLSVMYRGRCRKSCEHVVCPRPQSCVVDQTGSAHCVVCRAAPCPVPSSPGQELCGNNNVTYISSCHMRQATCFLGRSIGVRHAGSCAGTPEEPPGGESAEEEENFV
Sequence of Neurogenic locus notch homolog protein 3 (Homo sapiens) (Q9UM47 whole entry, looked up): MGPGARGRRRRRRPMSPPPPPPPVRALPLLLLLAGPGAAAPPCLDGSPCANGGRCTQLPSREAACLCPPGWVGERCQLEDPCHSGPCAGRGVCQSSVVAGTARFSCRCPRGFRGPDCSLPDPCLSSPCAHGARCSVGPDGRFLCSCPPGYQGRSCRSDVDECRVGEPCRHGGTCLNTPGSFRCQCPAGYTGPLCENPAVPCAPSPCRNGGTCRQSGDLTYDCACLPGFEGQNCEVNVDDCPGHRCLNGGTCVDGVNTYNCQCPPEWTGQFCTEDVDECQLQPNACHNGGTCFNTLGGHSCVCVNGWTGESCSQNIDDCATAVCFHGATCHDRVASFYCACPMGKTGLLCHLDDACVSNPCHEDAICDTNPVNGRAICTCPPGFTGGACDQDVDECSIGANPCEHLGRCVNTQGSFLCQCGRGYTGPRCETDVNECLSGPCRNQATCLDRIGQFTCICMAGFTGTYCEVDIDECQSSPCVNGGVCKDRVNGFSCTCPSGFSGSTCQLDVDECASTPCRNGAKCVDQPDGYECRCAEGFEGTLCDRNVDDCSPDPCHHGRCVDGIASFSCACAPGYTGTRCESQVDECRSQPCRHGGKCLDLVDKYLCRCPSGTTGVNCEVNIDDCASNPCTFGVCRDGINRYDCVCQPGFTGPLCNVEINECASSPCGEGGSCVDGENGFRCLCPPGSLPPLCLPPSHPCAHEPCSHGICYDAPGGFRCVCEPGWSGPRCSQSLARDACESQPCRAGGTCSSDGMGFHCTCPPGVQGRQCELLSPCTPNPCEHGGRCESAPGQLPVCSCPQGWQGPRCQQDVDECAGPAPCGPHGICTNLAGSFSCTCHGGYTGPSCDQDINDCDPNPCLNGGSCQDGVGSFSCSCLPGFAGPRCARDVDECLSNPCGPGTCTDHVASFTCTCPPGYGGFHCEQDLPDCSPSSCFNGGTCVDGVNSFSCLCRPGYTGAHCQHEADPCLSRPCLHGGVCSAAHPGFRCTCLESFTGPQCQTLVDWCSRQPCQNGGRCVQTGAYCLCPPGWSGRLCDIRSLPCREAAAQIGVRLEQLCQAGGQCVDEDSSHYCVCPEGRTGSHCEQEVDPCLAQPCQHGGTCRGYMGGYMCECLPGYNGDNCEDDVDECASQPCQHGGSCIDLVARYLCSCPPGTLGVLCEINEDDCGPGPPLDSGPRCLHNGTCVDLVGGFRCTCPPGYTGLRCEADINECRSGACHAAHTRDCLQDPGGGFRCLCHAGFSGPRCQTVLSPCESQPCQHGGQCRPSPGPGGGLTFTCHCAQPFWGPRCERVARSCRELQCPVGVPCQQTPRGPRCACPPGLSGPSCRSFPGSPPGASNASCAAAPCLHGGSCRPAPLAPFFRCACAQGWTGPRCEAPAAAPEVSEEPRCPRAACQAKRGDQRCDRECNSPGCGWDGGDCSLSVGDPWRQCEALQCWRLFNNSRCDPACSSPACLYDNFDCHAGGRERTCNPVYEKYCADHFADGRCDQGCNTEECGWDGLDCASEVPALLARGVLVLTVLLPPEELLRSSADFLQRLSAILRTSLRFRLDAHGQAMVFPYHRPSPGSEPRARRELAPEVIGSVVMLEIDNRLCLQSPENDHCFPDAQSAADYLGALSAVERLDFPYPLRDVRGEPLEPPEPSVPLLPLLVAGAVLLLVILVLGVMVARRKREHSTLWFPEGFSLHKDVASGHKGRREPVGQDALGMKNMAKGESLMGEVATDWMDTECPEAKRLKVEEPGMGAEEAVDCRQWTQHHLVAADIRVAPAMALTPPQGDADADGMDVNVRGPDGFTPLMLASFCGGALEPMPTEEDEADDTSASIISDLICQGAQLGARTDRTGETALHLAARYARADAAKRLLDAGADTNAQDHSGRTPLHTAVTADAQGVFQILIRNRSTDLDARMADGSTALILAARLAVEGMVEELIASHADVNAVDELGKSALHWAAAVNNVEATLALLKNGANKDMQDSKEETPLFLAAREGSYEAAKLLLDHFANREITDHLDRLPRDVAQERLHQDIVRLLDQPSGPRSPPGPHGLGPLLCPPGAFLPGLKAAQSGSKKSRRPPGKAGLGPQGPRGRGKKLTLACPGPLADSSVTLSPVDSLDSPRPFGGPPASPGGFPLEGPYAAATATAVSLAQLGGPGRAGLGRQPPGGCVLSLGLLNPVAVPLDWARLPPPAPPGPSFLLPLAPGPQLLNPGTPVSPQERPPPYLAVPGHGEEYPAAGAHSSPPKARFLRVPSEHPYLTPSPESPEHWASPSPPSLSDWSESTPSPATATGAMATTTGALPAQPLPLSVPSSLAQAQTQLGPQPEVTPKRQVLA
Sequence of Dickkopf-related protein 1 (Homo sapiens) (O94907 whole entry, looked up): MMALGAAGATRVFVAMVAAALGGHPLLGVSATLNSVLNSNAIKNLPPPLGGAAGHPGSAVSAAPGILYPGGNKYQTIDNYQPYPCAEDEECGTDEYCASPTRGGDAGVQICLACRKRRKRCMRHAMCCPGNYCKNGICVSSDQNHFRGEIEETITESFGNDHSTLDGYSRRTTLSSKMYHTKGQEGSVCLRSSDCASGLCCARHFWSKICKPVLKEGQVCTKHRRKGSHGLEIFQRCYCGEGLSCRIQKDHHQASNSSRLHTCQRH
Sequence of Fibroblast growth factor 10 (Homo sapiens) (O15520 whole entry, looked up): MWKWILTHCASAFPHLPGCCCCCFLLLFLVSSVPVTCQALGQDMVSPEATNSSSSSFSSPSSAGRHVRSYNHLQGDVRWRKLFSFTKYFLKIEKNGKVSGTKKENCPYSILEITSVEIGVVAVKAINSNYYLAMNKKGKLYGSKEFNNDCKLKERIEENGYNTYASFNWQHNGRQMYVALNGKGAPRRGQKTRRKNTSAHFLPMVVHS

Take `COc1ccc([Si](C)(C)[C@@H]2[C@@H](CC(=O)N(CCO)Cc3ccccc3)O[C@]3(C(=O)N(Cc4cccc(N5CCC5=O)c4)c4ccccc43)[C@H]2C)cc1`: the composite z-score in assay [1] is 1.56; in assay [5] it was 1.57; in assay [7] it was -0.17; in [8], 1.33; in assay [9], 0.941; in assay [10] it was -0.135. Also, the composite z-score is 1.41 in assay [11]; -0.163 in [12]; -0.229 in assay [13]; 1.07 in [15]; 0.583 in assay [16]; 0.475 in assay [17]. In addition, the composite z-score in assay [18] stood at 0.875; in [19], 0.313; in [20], 0.552. Further, the z-score was -1.16 (inactive) in assay [2]; 0.463 (inactive) in assay [3]; 1.61 (inactive) in assay [4]; 1.48 (inactive) in [6]; -0.732 (inactive) in [14].

As to `COc1cc(CO)cc(I)c1O[C@H]1C=C(C(=O)NCCO)C[C@@H](NCCc2c[nH]c3ccccc23)[C@@H]1O`, the composite z-score in [1] is 1.39; in assay [5] it was 0.499; in assay [7] it was 0.341; in [8] it was 0.947; in assay [9] it was 0.705; in assay [10], 0.192. Besides, the composite z-score was found to be 1 in assay [11]; 0.27 in assay [12]; 0.375 in assay [13]; 1.06 in assay [15]; 0.433 in assay [16]; 0.666 in assay [17]. Besides, the composite z-score in [18] is 1.05; in assay [19] it was 0.4; in [20] it was 1.22. In addition, the z-score is 0.004 (inactive) in [2]; -12.4 (active) in assay [3]; -2.09 (inactive) in assay [4]; 2.12 (inactive) in [6]; -1.01 (inactive) in [14].

On to `CC[C@H]1C2=C3C(CC[C@H]4C(OC)OC[C@](C)([C@@H]34)N(C(=O)OC(C)(C)C)C2)C(CO)C1CO` (stereo not given in full), for which the composite z-score is 1.4 in assay [1]; 3.35 in assay [5]; 0.762 in assay [7]; 0.0676 in assay [8]; 1.11 in assay [9]; 0.477 in [10]. The composite z-score in [11] turned out to be 0.593; in assay [12] it was 1.54; in assay [13] it was 1.6; in assay [15], 0.754; in assay [16], 1.16; in assay [17], 0.194. Besides, the composite z-score is 1.07 in [18], -0.212 in [19] and 0.828 in [20]. Besides, the z-score in assay [2] was -1.22 (inactive); in [3], 1.21 (inactive); in [4], -0.565 (inactive); in assay [6], -0.468 (inactive); in [14] it was -0.715 (inactive).

In the case of `COCCOC(=O)N1C(=O)[C@@]2(c3cc(C#CCC(C(=O)OC)C(=O)OC)ccc31)[C@H](C(=O)N1CCN(c3ncccn3)CC1)[C@H]1C(=O)O[C@H](c3ccccc3)[C@H](c3ccccc3)N1[C@@H]2c1ccc(O)cc1`, the composite z-score is 1.54 in assay [1]; 2.23 in assay [5]; -0.0288 in [7]; 0.414 in [8]; 1.17 in assay [9]; -0.0675 in assay [10]. Further, the composite z-score in [11] was determined as 1.25; in assay [12], 0.2; in assay [13], 0.733; in assay [15], 0.589; in assay [16], 0.845; in assay [17], 0.279. For the same compound, the figures for the composite z-score in assay [18], in assay [19] and in [20] were 0.698, 0.0392 and 0.283, respectively. Moreover, the z-score in [2] was -0.256 (inactive); in assay [3], -1.38 (inactive); in assay [4], 0.921 (inactive); in assay [6], 3.19 (inactive); in [14] it was -1.15 (inactive).

As to `C=CCNC(=O)[C@H]1[C@@H]2C(=O)O[C@@H](c3ccccc3)[C@@H](c3ccccc3)N2[C@@H](c2ccccc2OCCO)[C@]12C(=O)N(C(=O)OCCOC)c1ccc(C#CCNC(N)=O)cc12`, the composite z-score in assay [1] is 1.55; in assay [5] it was 2.39; in assay [7] it was -0.108; in [8], 0.878; in assay [9], 1.15; in assay [10], -0.0389. For the same compound, the composite z-score in assay [11] turned out to be 1.28; in assay [12] it was 0.607; in assay [13] it was 0.802; in assay [15], 0.471; in assay [16] it was 0.843; in assay [17] it was 0.158. The results for the composite z-score in assay [18], in assay [19] and in assay [20] were 0.507, 0.111 and 0.889, respectively. Also, the z-score in assay [2] is 0.602 (inactive); in assay [3] it was -0.26 (inactive); in assay [4], 3.16 (inactive); in assay [6], 2.35 (inactive); in assay [14], -0.294 (inactive).

The values above are taken from PubChem BioAssay.
